POLB inh = blocks human DNA polymerase beta activity. P06746. Potency, µM (top dose mostly 114 µM), for inactives: at the top dose activity change, negative = inhibition, hits mostly inhibitors. Pol beta primer extension/strand displacement, fluorescence kinetic. 340,000 compounds, 1.3% hits; further: on the % scale 0 is the no-effect control and ±100 the full control effect
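Preincubation: enzyme (10 nM) with compound, 15 min, RT. Reaction: substrate added to 50 nM final. Reads: 0 and 10 min. Analysis: normalized, Hill fit.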
APE1 inh = inhibitors of human APE1 endonuclease | recombinant APE1, TAMRA/BHQ-2 abasic DNA cleavage fluorescence | Potency, µM (series often up to 65.8 µM), inactives show at the highest dose activity change, negative = inhibition, most hits filed as inhibitors | 350,000 compounds, 0.35% hits | AID 2517;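 further: plate controls were vehicle for no effect and reference inhibitor for full effect; nearly all actives have a fitted effect of over 55% in size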
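0.75 nM APE1 + cpd, 15 min RT; start w/ 50 nM TAMRA/BHQ-2 THF-abasic dsDNA; kinetic fluor 525/598 nm ×3 reads @60 s; Δ(read3−read1); normalized to DMSO and NSC13755 control wells.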
Pol eta inh = DNA polymerase eta (human) inhibition. Q9Y253. recombinant Pol eta, fluorescent DNA replication assay. Potency, µM (series often up to 114 µM), inactives show at the highest dose activity change, negative = inhibition, most hits filed as inhibitors. 390,000 compounds, 1.2% hits; further: on the % scale 0 is the no-effect control and ±100 the full control effect
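Pol eta at 10 nM preincubated with compounds 15 min at room temperature; reaction started with fluorescent substrate (50 nM final) and read kinetically at 0 and 10 min.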
POLI inh = blocks human DNA polymerase iota activity; Q9UNA4; Pol iota fluorescent replication assay, 10 min; Potency, µM (titrated, usually from 115 µM), for the others: at the top dose activity, negative = inhibition, actives largely listed as inhibitors; 390,000 compounds, 1% hits
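Pol iota at 10 nM preincubated 15 min with compounds at room temperature; reaction started with fluorescent substrate, 50 nM final. Fluorescence read kinetically at 0 and 10 min; buffer-only wells as negative control.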
POLK inh = DNA polymerase kappa (human) inhibition. Q9UBT6. purified Pol kappa, fluorescent DNA synthesis assay, 10 min. Potency, µM (highest dose often 107 µM), for the others: top-dose activity, negative = inhibition, actives largely listed as inhibitors. 400,000 compounds, 0.53% hits; further: on the % scale 0 is the no-effect control and ±100 the full control effect
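50 nM final substrate added after 15 min RT preincubation of 10 nM Pol kappa with compound; fluorescence read at 0 and 10 min.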
L3MBTL1 block = inhibitors of human L3MBTL1 | Q9Y468 | AlphaScreen L3MBTL1–H3K9me1 peptide binding | Potency, µM (top dose mostly 57.1 µM), for the others: at the top dose activity, negative = inhibition, most hits filed as inhibitors | 230,000 compounds, 0.66% hits; further: on the % scale 0 is the no-effect control and ±100 the full control effect; nearly all actives have a fitted effect of over 60% in size
Target sequence (Q9Y468 whole entry, looked up): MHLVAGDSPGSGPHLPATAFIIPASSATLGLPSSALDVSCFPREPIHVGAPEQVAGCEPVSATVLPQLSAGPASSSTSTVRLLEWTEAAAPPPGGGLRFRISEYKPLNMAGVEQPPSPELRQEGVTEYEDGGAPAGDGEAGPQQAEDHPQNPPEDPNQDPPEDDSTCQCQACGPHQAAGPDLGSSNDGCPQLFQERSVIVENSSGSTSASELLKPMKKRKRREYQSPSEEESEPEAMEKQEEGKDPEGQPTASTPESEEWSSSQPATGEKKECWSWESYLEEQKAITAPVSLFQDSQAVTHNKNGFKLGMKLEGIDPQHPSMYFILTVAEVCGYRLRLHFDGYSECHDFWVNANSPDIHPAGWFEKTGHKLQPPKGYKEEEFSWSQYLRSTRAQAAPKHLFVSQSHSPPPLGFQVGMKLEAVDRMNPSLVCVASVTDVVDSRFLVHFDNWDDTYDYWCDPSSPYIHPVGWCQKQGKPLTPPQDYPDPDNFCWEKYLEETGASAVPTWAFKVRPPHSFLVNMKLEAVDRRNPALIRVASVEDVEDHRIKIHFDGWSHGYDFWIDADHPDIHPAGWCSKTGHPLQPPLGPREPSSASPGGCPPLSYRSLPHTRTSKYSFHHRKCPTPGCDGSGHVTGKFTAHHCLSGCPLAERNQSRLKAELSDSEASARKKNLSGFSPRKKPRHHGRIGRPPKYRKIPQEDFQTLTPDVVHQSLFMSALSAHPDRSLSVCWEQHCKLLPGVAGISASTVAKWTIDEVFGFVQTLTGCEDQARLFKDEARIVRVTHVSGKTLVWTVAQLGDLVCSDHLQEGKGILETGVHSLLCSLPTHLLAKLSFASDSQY
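L3MBTL1 (50 nM) pre-complexed 30 min with biotinylated H3(1-15)K9me1 peptide (75 nM), then compounds added for 30 min at room temperature; AlphaScreen streptavidin donor/nickel chelate acceptor beads (10 ug/mL final) read after 30 min dark incubation.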
* hit, by the source's call; ? = inconclusive; . = no result given; [ ] = another dose, or the depositor's remark. Sampled rows, rich in hits. Any-hit rate of the full collection: about 2.5%. The call rests on the fitted dose curve; in most records, active means well fitted curve in the direction sought with a large enough effect; inconclusive means small, poorly fitted or top-dose-only effect, or another doubt; inactive means no such curve, though single readings can be large; an effect the other way counts as inactive or inconclusive. Potency means the concentration at half of the fitted maximal effect.

SMILES	POLB inh	APE1 inh	Pol eta inh	POLI inh	POLK inh	L3MBTL1 block
COc1ccc(S(=O)(=O)N(CC(=O)O)c2ccccc2)cc1	15.1%	-1.4%	-5.7%	100µM*	-23.7%	8.7%
O=C1c2ccccc2-c2onc3ccc(NCCCn4ccnc4)c1c23	25.1µM*	28.2µM*	79.4µM*	?	20µM*	.
OCC[C@@H]1C[C@@H](O)[C@H](O)[C@@]2(Cc3ccccc3O2)O1	7.7%	56.0%	-1.2%	21.5%	-6.9%	3.5%
COc1ccc(-c2cc(-c3ccco3)[nH]c(=O)c2C#N)cc1OC	?	-6.6%	56.2µM*	10µM*	79.4µM*	?
Nc1ccc(O)c2c(=O)cc(-c3ccccc3Cl)oc12	22.4µM*	-7.2%	-12.0%	-18.9%	-11.1%	-9.1%
Cc1ccccc1Cc1c(C)nc2c(C(=O)NCc3ccco3)cnn2c1C	44.7µM*	0.2%	?	?	-15.6%	-1.7%
CN(C)c1ccc(/C=C/c2cc3ccccc3c[n+]2C)cc1	.	.	.	?	-38.3%	.
COc1ccc(C(=O)CSc2nnc(-c3cc(C)on3)o2)cc1	11.2µM*	1.5%	-9.6%	-25.1%	-28.6%	-13.4%
CC1(/[N+]([O-])=C/c2ccccc2F)CCCCC1=O (stereo not drawn)	12.6%	6.9%	-18.2%	42.4%	3.2%	.
NC(=S)n1[nH]c(-c2ccc([N+](=O)[O-])cc2)c(N=Nc2ccc(Cl)cc2)c1=O	?	9.5%	?	20µM*	?	?
Oc1ccc(CNc2ccc(C(F)(F)F)cc2Cl)c2cccnc12	.	11.5%	.	.	.	?
CCC(=O)NC1=C(Cl)C(=O)C(NC(=O)CC)=C(Cl)C1=O	10.9%	-0.7%	?	1.78µM*	0.9%	-21.8%
O=[N+]([O-])c1ccc2nc(-c3ccccc3)n(OCc3ccc(Cl)cc3)c2c1	28.2µM*	?	15.8µM*	-5.0%	?	-23.0%
O=C(N/N=C\c1ccc(-c2ccc([N+](=O)[O-])cc2)o1)c1ccc2c(c1)OCO2	2.6%	5.0%	-21.8%	11.3%	9.7%	?
CN1CCc2nc3sc(C(=O)Nc4c(F)cccc4F)c(N)c3cc2C1	-2.9%	.	-27.6%	36.7%	-14.8%	.
Cc1ccc(-n2nc(C)c3c(C(=O)O)cc(C)nc32)cc1	17.4%	.	2.5%	?	-28.3%	.
O=C(O)c1ccccc1N/N=C/c1cc(Br)cc(Br)c1O	?	-6.7%	79.4µM*	?	-21.8%	-1.9%
O=C1/C(=C/c2ccc(O)c(O)c2)Oc2ccccc21	.	?	.	.	13.4µM*	.
COc1cc(OC)c([N+](=O)[O-])cc1/C=N/NC(=O)c1ccncc1	19.4%	9.4%	31.6µM*	?	-36.5%	?
CC(C(=O)Nc1cccnc1)N1C(=O)c2ccccc2C1=O (stereo not drawn)	-3.2%	3.0%	4.5%	0.6%	3.5%	3.5%
COc1ccc(/C=C/C(=O)Nc2ccc3nc4c(c(Nc5ccccc5OC)c3c2)CCCC4)cc1	12.3%	.	6.6%	?	-43.2%	.
O=C(N/N=C/c1ccc(Br)cc1)c1ccc(F)cc1	-9.7%	5.6%	-10.7%	-2.5%	-5.2%	0.0%
Cc1ccc(C)n1-c1sccc1C(=O)O	3.98µM*	7.94µM*	-98.3%	-99.1%	0.891µM*	.
COc1ccccc1NC(=O)Cn1nnc(-c2ccccc2NS(=O)(=O)c2ccccc2)n1	11.4%	-0.9%	-3.4%	89.1µM*	-36.1%	?
CCOc1cc(CNc2ccc(O)cc2)cc(Br)c1OCc1ccccc1	-2.4%	.	-23.9%	39.8µM*	-10.0%	.
SMILES	POLB inh	APE1 inh	Pol eta inh	POLI inh	POLK inh	L3MBTL1 block
O=C1C=C(Nc2cccnc2)c2ccccc2C1=O	.	.	31.6µM*	50.1µM*	-14.2%	.
O=C(/C=C/c1cnc2ccccc2n1)NC12CC3CC(CC(C3)C1)C2	56.2µM*	10.0%	2.9%	1.8%	-17.1%	29.4%
CCOc1[nH]c(/N=C/c2ccco2)c(C#N)c1C#N	12.1%	?	14.1µM*	?	?	0.4%
NS(=O)(=O)c1ccc(CCNC(=O)Cn2c(=O)c3cccn3c3cccnc32)cc1	-0.5%	6.0%	8.2%	-23.8%	-7.5%	.
COc1ccc(NC(=O)COC(=O)C2CCN(S(=O)(=O)c3cccs3)CC2)cc1	-20.0%	-4.6%	-7.5%	54.0%	18.3%	.
CSc1nc(SCC(=O)NCc2ccco2)c2c3c(sc2n1)CN(C)CC3	.	.	?	-7.9%	-23.2%	.
O=C(Nc1cc(Cl)cc(Cl)c1)c1coc(=O)c(Br)c1	28.2µM*	?	?	28.2µM*	79.4µM*	?
COc1ccc2c(c1)oc(=O)c1ccccc12	0.4%	-7.1%	-20.8%	3.8%	6.2%	35.1%
COc1ccccc1OCCCC(=O)Nc1nnc(C2CCCO2)s1 (stereo not drawn)	19.5%	4.6%	-15.1%	23.2%	-20.0%	.
CCCCNC(=O)Nc1nnc(-c2ccc(OCC)cc2)o1	6.1%	0.1%	5.4%	97.2%	0.9%	.
Cc1ccc(NC(=O)CN2C(=O)c3ccccc3Sc3ccc(C(=O)N4CCCC4)cc32)cc1	?	.	?	70.8µM*	-7.2%[60.1 µM]	.
Cc1nn2c(=O)cc(COC(=O)c3ccc(NC(=O)CCc4ccccc4)cc3)nc2s1	79.4µM*	.	-1.2%	-6.1%	-8.7%[60.1 µM]	.
CCC(=O)OC1(C)C(=O)C=C2C=C(/C=C/COC)OC=C2C1=O (stereo not drawn)	.	-11.9%	.	.	.	.
COc1ccccc1/C=C1\SC(=S)N(C(C(=O)O)c2ccccc2)C1=O (stereo not drawn)	-22.8%	-3.9%	-18.5%	13.6%	-4.5%	-9.2%
CC(=O)N1CCN(c2ccc(NCc3ccccc3)cc2)CC1	13.7%	-7.5%	-6.5%	-3.5%	-10.0%	-4.8%
Cc1cccc(C)c1NC(=O)CN(C)CC(=O)N(C)CC(=O)Nc1ccccc1Br	.	25.4%	-7.1%	26.3%	-21.4%	2.1%
COc1cccc(NC(=O)CC2NCCNC2=O)c1 (stereo not drawn)	-1.5%	.	-6.2%	-6.6%	-23.1%	.
COc1ccc(S(=O)(=O)N2CCN(CCCOc3ccc(F)cc3)CC2)cc1OC	1.7%	39.6%	-7.6%	2.4%	-10.7%	.
